# This is one part of a sample in which hits are shown more often than they occur.
# DT40 TDP1 CPT: DT40-hTDP1 cell growth loss with CPT. hit rate 12% among 420,000. Potency, µM (titrated, usually from 46.2 µM), without a hit: at the top dose activity change, negative = growth inhibition, usual class: inhibitors. chicken DT40 Tdp1-/-;hTDP1 cells + 20 nM CPT, ATP luminescence, 48 h; note: potency is the fitted concentration of half-maximal effect; nearly all actives have a fitted effect of over 55% in size
#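 Chicken DT40 Tdp1-/- cells complemented with human TDP1, 400 cells/well, exposed to compounds plus 20 nM camptothecin for at least 48 h at 37 C; viability read as ATP content by CellTiter-Glo luminescence.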
# ALOX12 inh: ALOX12 (human) lipoxygenase inhibition; P18054; purified 12hLO, xylenol orange hydroperoxide absorbance; Potency, µM (titrated, usually from 108 µM), without a hit: at the highest dose activity change, negative = inhibition, actives largely listed as inhibitors; hit rate 1.1% among 580,000; note: potency is the fitted concentration of half-maximal effect
# Target sequence (P18054 whole entry, looked up): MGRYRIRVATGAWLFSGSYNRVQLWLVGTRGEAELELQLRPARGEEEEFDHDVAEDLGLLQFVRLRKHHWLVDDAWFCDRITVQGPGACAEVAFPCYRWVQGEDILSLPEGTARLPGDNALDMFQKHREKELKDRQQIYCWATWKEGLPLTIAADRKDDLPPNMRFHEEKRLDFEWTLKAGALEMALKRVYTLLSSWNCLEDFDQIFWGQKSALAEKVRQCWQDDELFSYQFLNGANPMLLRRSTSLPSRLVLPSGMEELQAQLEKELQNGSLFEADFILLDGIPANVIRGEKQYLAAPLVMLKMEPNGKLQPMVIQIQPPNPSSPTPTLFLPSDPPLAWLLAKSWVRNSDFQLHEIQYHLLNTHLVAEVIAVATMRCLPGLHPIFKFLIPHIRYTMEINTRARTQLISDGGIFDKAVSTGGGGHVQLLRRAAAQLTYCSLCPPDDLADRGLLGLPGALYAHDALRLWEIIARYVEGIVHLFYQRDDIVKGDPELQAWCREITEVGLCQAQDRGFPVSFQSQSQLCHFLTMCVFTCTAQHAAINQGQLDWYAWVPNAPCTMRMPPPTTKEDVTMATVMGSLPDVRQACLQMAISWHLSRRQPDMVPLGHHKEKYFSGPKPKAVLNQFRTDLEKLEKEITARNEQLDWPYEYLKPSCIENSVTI
#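 Purified human 12hLO at 150 nM in 25 mM Hepes, 0.01% Triton X-100, pH 7.0, preincubated 15 min at room temperature with compound. Reaction started with 40 uM arachidonic acid, 30 min at room temperature. Hydroperoxide measured by Fe-xylenol orange, 573/405 nm absorbance ratio.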
# HT1080 IDH1KD tx: kills HT-1080 cells with IDH1 knockdown | Potency, µM (top dose mostly 46.1 µM), without a hit: at the highest dose activity, negative = toxicity, hits mostly cytotoxic | AID 686971 | hit rate 2% among 360,000 | HT-1080 IDH1 knockdown viability, ATP luminescence, 48 h;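 note: potency is the fitted concentration of half-maximal effect; 0% = DMSO wells and -100% = cell-free medium wells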
#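 IDH1KD HT-1080 cells, 750/well, RPMI + 5% FBS; compound pinned after 2 h settling; 48 h, 37 °C; CellTiter-Glo luminescence; % activity normalised to DMSO and no-cell wells; curves fitted, classed by r2 and efficacy.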
# DT40 TDP1 no CPT: qHTS for Inhibitors of human tyrosyl-DNA phosphodiesterase 1 (TDP1): qHTS in cells in absence of CPT; DT40 Tdp1-/- hTDP1 cells, no CPT, ATP luminescence, 48 h; Potency, µM (series often up to 46.2 µM), inactives show at the top dose activity change, negative = growth inhibition, most hits filed as inhibitors; hit rate 15% among 420,000; AID 686978, 2013; note: potency is the fitted concentration of half-maximal effect; nearly all actives have a fitted effect of over 55% in size
#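 Stably hTDP1-transfected Tdp1-null chicken DT40 cells were treated with library compounds minus camptothecin and grown for at least 48 hr at 37 °C, after which cellular ATP was quantified by luminescence.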
# IL-1B inflam inh: inflammasome signaling inhibition, IL-1 beta readout | THP-1 LPS/ATP IL-1B secretion, AlphaLISA, 16 h; hits give low values | activity change, % at 57.5 µM | hit rate 4.7% among 360,000; in the data active = activity change below about -50%; inconclusive = mostly about -30% to -49%
#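 THP-1 cells pretreated 1 hr with compounds (up to 57.5 uM final), then stimulated with LPS (250 ng/mL final) plus ATP (1.25 mM final); secreted IL-1B measured by AlphaLISA after 16 hr, decreased signal indicating inhibition.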
# HT1080NT lethal: kills 2HG-producing HT-1080-NT fibrosarcoma cells; HT-1080-NT fibrosarcoma viability, CellTiter-Glo ATP luminescence, 48 h; Potency, µM (series often up to 46.1 µM), without a hit: at the highest dose activity, negative = less viability, actives largely listed as cytotoxic; hit rate 1.6% among 360,000;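 note: NT is the 2HG producing partner of a matched IDH1 knockdown line; potency is the fitted concentration of half-maximal effect; 0% = DMSO-treated cells and -100% = media-only wells without cells; nearly all actives have a fitted effect of over 55% in size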
#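 Viability of the 2HG-overproducing fibrosarcoma line after 48 hours of compound exposure at 37 degrees C was determined by luminescence with CellTiter-Glo, and concentration-effect curves were then fitted and categorized.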
# * hit, by the source's call; ? = inconclusive; . = not tested or not shown; [ ] = dose if it differs, or a comment. Unless noted, calls come from the whole dose curve; as a rule, active = well fitted curve in the direction sought with a large enough effect; inconclusive = small, poorly fitted or top-dose-only effect, or another doubt; inactive = no such curve, though single readings can be large; an effect the other way counts as inactive or inconclusive. Unless noted, % is set by controls: 0 for no effect and ±100 for the full control effect.
SMILES,DT40 TDP1 CPT,ALOX12 inh,HT1080 IDH1KD tx,DT40 TDP1 no CPT,IL-1B inflam inh,HT1080NT lethal
COc1ccc(C(=O)C(CCCCC(CN(C)C)C(=O)c2ccc(OC)cc2)CN(C)C)cc1 (stereo not given),20.6µM*,-21.0%,?,5.8µM*,-9.8,-14.2%
Oc1[nH]c2ccccc2c1N=NC(=S)NCCc1ccccc1,16.4µM*,?,?,?,-1.8,-10.6%
O=C(Oc1ccc(N(Cc2cccs2)C2=NS(=O)(=O)c3ccccc32)cc1)c1ccccc1Cl,6.51µM*,17.9%,8.6%,5.8µM*,17.6,13.9%
COc1ccc(CCNC(=O)CCc2nnc(-c3cccc(OC(C)C)c3)[nH]c2=O)cc1,.,-2.3%,.,.,.,.
CCOC(=O)c1sc(=S)n(-c2cc(F)ccc2F)c1N,?,?,?,-28.0%,-17.8,-1.5%
Cc1ccc(N(CC(=O)NCc2ccc3c(c2)OCO3)S(=O)(=O)c2c(C)noc2C)cc1,?,7.0%,-1.1%,23.1µM*,-12.0,-2.6%
COc1ccc(C(=O)/C=C2/C(=O)Nc3ccccc32)cc1OC,16.4µM*,-19.6%,-10.4%,4.11µM*,-81.5*,-8.9%
Cc1ccc(C2=C/C(=C/c3cccs3)C(=O)O2)cc1,-18.9%,?,14.2%,-4.3%,-12.3,10.3%
CCOC(=O)c1ccc(N2C(=O)C3CC=CCC3C2=O)cc1 (stereo not given),0.2%,-2.7%,8.7%,-4.3%,8.9,1.6%
Cc1cccc(OCCc2noc(C3CN(C(=O)c4cccnc4C)C3)n2)c1,.,51.7%,.,.,.,.
CSc1ccc(Cl)c(C(=O)O)c1,.,-23.0%,.,.,.,.
Cc1nc2ccccc2n1CC(O)COc1ccc(C(=O)O)cc1 (stereo not given),-18.2%,-22.2%,.,8.9%,.,.
OCC1(CNCc2ccc(F)cc2)C[C@@H](O)[C@@H](O)C1 (stereo not given in full),.,63.4%[176 µM],.,.,.,.
O=C(NCCc1ccccc1)C1CCCN1C(=O)Nc1ccc(Cl)cc1 (stereo not given),16.4µM*,?,0.4%,?,12.2,-9.6%
Cc1ccc(CCNC(=O)CN(c2cc(C)cc(C)c2)S(=O)(=O)c2c(C)noc2C)cc1,-21.7%,-2.0%,-0.3%,?,-0.9,-3.7%
O=C1CCCC2=C1C(c1ccncc1)c1c(nc(SCc3ccccc3)[nH]c1=O)N2 (stereo not given),-4.2%,6.6%,3.3%,-15.6%,-51.5*,0.8%
COc1ccc(C(=O)c2coc3c2C(=O)C(=O)c2ccccc2-3)cc1,2.59µM*,?,?,4.61µM*,12.6,?
Cc1ccc(-c2nc3c4ccccc4n(Cc4cccc(Cl)c4)c(=O)n3n2)cc1,-11.0%,-10.1%,.,?,.,.
COc1ccc(-c2cnc3n2CCCCC3)cc1,?,278.0%,-5.8%,23.1µM*,-13.5,-0.3%
CCN(CC)Cc1ccc(Nc2ccnc3cc(Cl)ccc23)cc1O,7.31µM*,.,.,6.51µM*,.,.
COc1ccc(C(=O)Nc2ccccc2C(=O)Nc2cccc(C)n2)cc1,-26.4%,?,-5.7%,-17.5%,-27.5,-28.6%
COCCNc1c2c(nc3c(-c4ccccc4)c(C)nn13)CCCC2,15.8µM*,21.2%,?,?,-23.9,?
C/C(=N\NS(=O)(=O)c1ccc(Br)cc1)c1ccncc1,11.6µM*,31.6µM*,-1.9%,?,-77.6*,9.3%
Cc1cccc(N2CCN(C(c3cccs3)c3nnnn3C(C)(C)C)CC2)c1C (stereo not given),18.4µM*,19.3%,-25.6%,22.4µM*,-3.2,11.3%
O=C(Oc1ccccc1)N1CCC2(CC1)CCN(c1cccc(-c3ccccc3)c1)CC2,?,-15.0%[57.4 µM],.,?,.,.
SMILES,DT40 TDP1 CPT,ALOX12 inh,HT1080 IDH1KD tx,DT40 TDP1 no CPT,IL-1B inflam inh,HT1080NT lethal
COc1ccc(NS(=O)(=O)c2cccc(C(=O)N3CCCCCCC3)c2)cc1,?,0.9%,-1.6%,14.6µM*,0.0,0.0%
COc1cccc(C(=O)NCC(c2cccs2)N2CCc3ccccc32)c1 (stereo not given),13µM*,?,-21.1%,?,?,-2.9%
COc1cc(C(=O)NNC(=S)NC(=O)c2ccc(F)cc2)cc(OC)c1OC,29.1µM*,?,?,?,83.5,-28.0%
Cc1noc(C)c1-c1ccc2ncnc(NCc3cccnc3)c2c1,9.2µM*,?,.,?,.,.
CCOC(=O)C1(CCCc2ccccc2)CCN(Cc2cnn(C)c2)CC1,?,9.9%,-5.3%,?,-12.3,-21.2%
C#CCOCCOCCOCCNc1nc(N2CCN(C(=O)CCCCCCCCCCNC(=O)Cn3cc(C[C@@H](C)O)nn3)CC2)nc(N2CCN(C(=O)CCCCCCCCCCNC(=O)[C@H](CCCN=C(N)N)n3cc(C[C@@H](C)CC)nn3)CC2)n1,?,.,?,16.4µM*,-96.9*,?
CC(C)C(CCNCc1ccccn1)c1ccc(Cl)cc1 (stereo not given),?,-4.2%,?,13µM*,.,-18.8%
Cc1cccc(C(=O)NC(Nc2cccc(C(F)(F)F)c2)C(Cl)(Cl)Cl)c1 (stereo not given),.,-4.2%,.,.,.,.
O=C(OCC(=O)c1ccc[nH]1)c1cccc(NS(=O)(=O)c2ccccc2)c1,.,-10.7%,.,.,.,.
CCn1cc(C(=O)OCC(=O)Nc2ccccc2OC(F)F)c(=O)c2ccc(C)nc21,-29.2%,-9.4%,-13.3%,?,20.9,0.3%
Cc1ccc(-c2nnn(Cc3cc(=O)n4ccsc4n3)n2)cc1,.,15.8%,.,.,.,.
O=C(/C=C/c1ccc(Cl)cc1)NCc1ccco1,?,18.5%,2.8%,?,-27.3,-2.1%
O=C(c1cccc(F)c1)N1CCC(Cc2nc(-c3ccccc3)no2)CC1,.,6.1%,.,.,.,.
COC(=O)c1ccc(/C=C/C(=O)c2ccccc2)o1,.,-62.9%,.,.,.,.
O=C(C1CCN(c2ncnc3c2nc2n3CCCCC2)CC1)N1CCCCC1,-33.0%,3.3%,-9.4%,?,-6.0,4.3%
CCCNC(=O)c1ccc2c(=O)n(CCOC)c(SCC(=O)c3ccccc3)nc2c1,.,-2.6%,.,.,.,.
COC(=O)c1ccc(NC2c3ccccc3C(=O)N2c2cccnc2)cc1 (stereo not given),.,11.0%,.,.,.,.
